Data on 87 compounds can be found in PubChem BioAssay AID1745847 (National Center for Advancing Translational Sciences (NCATS), 2022).

In all, about 2,100 compounds went through this assay and about 670 (32%) were called active. Roughly 50% stayed inconclusive and do not appear here. This is one part of the list. A number with no mark means an inactive call. The call rests on the fitted dose curve; in most records, active means well fitted inhibition curve with a large enough effect; inconclusive means small, poorly fitted or top-dose-only effect; inactive means no such curve, though single readings can be large or run the other way.
On the % scale 0 is the no-effect control and ±100 the full control effect; potency means the concentration at half of the fitted maximal effect.

The experiment can be described thus: CMV-Luciferase Counterscreen for Inhibitors of ATXN expression. Further: nearly all actives have a fitted effect of over 55% in size. The following applies: HEK-293 CMV-luciferase reporter, luminescence, 24 h; series mostly up to 57.5 µM; activity change, negative = inhibition: at the top concentration.
Consider `CSc1sc(-c2nnc(SCC(=O)Nc3ccc(Cl)cc3)n2C)c2c1C=CCC2`, for which the activity change, negative = inhibition was -19.8% [at 11.4 µM].

Regarding `CCCCOC(=O)/C=C\C(=O)NC(N)=O`, the Potency was 14.1 µM (active). As for `CC1CCCCC1NC(=O)/C(C#N)=C/C=C/c1ccccc1[N+](=O)[O-]` (configuration not stated), the Potency was 3.55 µM (active). The same measure, in the same setting: for `COc1ccccc1N1CCN(Cc2ccc(O)c3ncccc23)CC1` the value was 0.891 µM (active). Still for that read-out and setting: in the case of `N=c1c2c(n(Cc3ccc(Cl)cc3)c3c1CCC3)CCC2` it was 0.708 µM (active). For the compound `CC(=O)NC(c1cc(Cl)c2cccnc2c1O)C(C)C` (configuration not stated), the Potency is 0.794 µM (active). For the compound `COc1ccc(C)cc1Nc1nc(N)c2cc(OC)c(OC)cc2n1`, the activity change, negative = inhibition was -12.3% [at 11.4 µM]. Regarding `Cc1ccc(/C=N/Nc2ccnc3cc(Cl)ccc23)c(C)c1`, the Potency is 14.1 µM (active). For the compound `C=CCNc1oc(-c2ccc(Cl)cc2)nc1C#N`, the “activity change, negative = inhibition” value was -10.5%. For the compound `CCn1c(CCC(=O)Nc2nc3c(s2)CCCC3)nc2cc(S(=O)(=O)N(C)C)ccc21`, the activity change, negative = inhibition is 4.42% [at 11.4 µM]. Take `O=c1cc(Nc2ccc3c(c2)OCCO3)[nH]c(=O)n1-c1ccc(Br)cc1`: the “activity change, negative = inhibition” value was -20.1%. In the case of `Oc1ccc(Cc2ccccc2)c2cccnc12`, the Potency is 11.2 µM (active). Take `CN(C)CCNC(=O)c1cccc2[nH]c(-c3ccncc3)nc12`: the activity change, negative = inhibition was -19.8% [at 11.4 µM]. On the same count and under the same terms, in the case of `O=C(NCc1ccco1)c1ccc(-c2cccc(Cl)c2)o1` it was 34.1%. On to `O=C(Nc1ccc(Cl)c(Cl)c1)c1cccc(S(=O)(=O)NCc2cccnc2)c1`, for which the Potency is 1.58 µM (active). The same measure, in the same setting: in the case of `O=C(Nc1cnn(C23CC4CC(CC(C4)C2)C3)c1)c1cnn2c(C(F)(F)F)cc(-c3ccco3)nc12` it was 15.8 µM (active). For the compound `COc1cc(C=CC(=O)c2ccccc2)cc(OC)c1OC`, the “activity change, negative = inhibition” value is -4.63%. Still for that read-out and setting: in the case of `Oc1[nH]c2ccc(Br)cc2c1N=NC(=S)N1CCOCC1` it was 43.7% [at 11.4 µM].

As to `OC1(c2ccc(Br)cc2)CCNCC1`, the activity change, negative = inhibition is 0.489% [at 11.4 µM]. Take `CC[C@@]1(O)C(=O)OCc2c1cc1n(c2=O)Cc2cc3c(CN(C)C)c(O)ccc3nc2-1`: the Potency is 11.2 µM (active).

In the case of `O=C1N/C(=N/N=C/c2ccccc2O)SC1Cc1ccc(F)cc1` (configuration not stated), the Potency was 12.6 µM (active). In the case of `CCn1cc(C(=O)NCc2ccccc2)c(=O)c2cc(F)c(N3CCN(C(=O)c4ccco4)CC3)cc21`, the Potency was 25.1 µM (active). The same measure, in the same setting: for `CCC(C)(C)c1ccc(Oc2ccc(N)cc2)cc1` the value was 2 µM (active).

As to `N#CC1=C(N)N2C(=C(C#N)C1c1cccc(Br)c1)Nc1ccccc12` (configuration not stated), the Potency is 3.55 µM (active). As for `N#Cc1nc(Cc2cccc3ccccc23)oc1NCc1ccc(F)cc1`, the Potency is 12.6 µM (active).

For `CCN1CCN(c2ccc(S(=O)(=O)N3CCCCC3)cc2NC(=O)c2ccc([N+](=O)[O-])s2)CC1`, the Potency was 3.16 µM (active). Still for that read-out and setting: for `Cc1ccc(N=Nc2ccc(O)c3ncccc23)cc1` the value was 3.55 µM (active).

For the compound `CCCCC(=O)NC(c1ccc(Cl)cc1Cl)c1ccc2cccnc2c1O` (configuration not stated), the Potency is 0.794 µM (active). With `O=[N+]([O-])c1cc(Cl)c(O)c2ncccc12`, the Potency is 8.91 µM (active). Consider `NC(Cc1ccccc1)c1csc(Nc2nccc(C(F)(F)F)n2)n1` (configuration not stated), for which the “activity change, negative = inhibition” value was 5.13%. Turning to `COc1ccc(/C=N/NC(=O)c2cccc([N+](=O)[O-])c2)c2ccccc12`, the activity change, negative = inhibition is -1.17% [at 11.4 µM].

On to `CC(C)(CO)NCc1c(OCc2ccc(Cl)cc2)ccc2ccccc12`, for which the “activity change, negative = inhibition” value was -25.8%. For the compound `CC(C)(C)S(=O)(=O)/C(C#N)=N/Nc1ccc(Cl)cc1`, the Potency is 7.94 µM (active). On to `Cc1c(Cl)cccc1NC(=O)N1CCCN(c2nc(-c3ccccc3)ns2)CC1`, for which the Potency is 10 µM (active). On to `COc1ccc(-c2csc3ncnc(Sc4nnnn4C)c23)cc1`, for which the Potency was 3.98 µM (active). Regarding `Cc1ccc(C(=O)N/C(=C\c2ccc(-c3ccc(Cl)cc3)o2)C(=O)NCCCN(C)C)cc1`, the “activity change, negative = inhibition” value is -11.4%. In the case of `COc1ccc(C2CC(c3cccc(C(F)(F)F)c3)=NN2c2ccc(S(N)(=O)=O)cc2)cc1` (configuration not stated), the activity change, negative = inhibition is -28.1% [at 11.4 µM]. As for `CCOC(=O)c1ccc(N=c2sc(C(=O)OC)cc(=O)n2-c2ccc(C(=O)OCC)cc2)cc1`, the activity change, negative = inhibition was -3.07% [at 11.4 µM].

`O=C(O)COc1ccc2oc3ccccc3c2c1`: the activity change, negative = inhibition is -24.7% [at 11.4 µM]. Take `COc1cc(C=CC(=O)c2cc(OC)c(OC)c(OC)c2)cc(OC)c1OC`: the Potency is 12.6 µM (active). For the compound `Clc1ccc2c(NCc3ccccc3)ccnc2c1`, the Potency is 8.91 µM (active). Take `COc1ccc(-c2cnc3c(NC=O)cc(-c4ccccc4OC)cn23)cc1OC`: the “activity change, negative = inhibition” value is 153%.

In the case of `Cc1cc2c(N=O)c(NO)ccc2[nH]1`, the Potency is 10 µM (active). As to `Cc1cc2oc3ccc(NCCC4CCCN4C)cc3c(=O)c2cc1C` (configuration not stated), the “activity change, negative = inhibition” value was 6.26%. For the compound `COc1ccc(-c2nc(NC(=O)C3CC(=O)N(c4ccc5c(c4)OCCO5)C3)sc2C)cc1` (configuration not stated), the Potency is 10 µM (active). On to `O=C(COc1ccc(F)cc1)N/N=C/c1cccc2cccnc12`, for which the Potency was 2.82 µM (active).

As for `CCCC(=O)NC(c1ccc(OC)cc1)c1ccc2cccnc2c1O` (configuration not stated), the Potency is 3.16 µM (active). Turning to `CCSc1nc2ccccc2n1C(=O)/C=C\c1ccc(OC)c(OC)c1`, the Potency is 14.1 µM (active). For `Cc1cc(C)n(-c2nc(Nc3ccccc3C(F)(F)F)nc(-n3nc(C)cc3C)n2)n1`, the Potency was 1.78 µM (active). Still for that read-out and setting: for `COc1ccccc1-c1cc2nc(-c3ccccc3)cc(N3CCN(C(=O)c4ccco4)CC3)n2n1` the value was 7.94 µM (active).

For the compound `N=c1n(CCCOc2ccccc2Cl)c2ccccc2n1CC(N)=O`, the “activity change, negative = inhibition” value is 2.57%.

Regarding `CCOC(=O)N1CCN(c2ncnc3c2[nH]c2ccc(F)cc23)CC1`, the Potency was 3.55 µM (active).

In the case of `O=C(N/N=C/c1cc(Br)ccc1O)C(c1ccncc1)N1CCOCC1` (configuration not stated), the Potency is 10 µM (active). Turning to `O=C(CSCC(=O)Nc1ccccc1)N/N=C/c1c(O)ccc2ccccc12`, the Potency is 0.501 µM (active). Same read-out and setting: in the case of `Cc1ccc(-c2cc(C(=O)NCCCN3CCOCC3)no2)cc1` it was 8.91 µM (active). For the compound `N#C/C(=C\c1ccc([N+](=O)[O-])o1)c1nc2ccccc2[nH]1`, the Potency is 22.4 µM (active). Same read-out and setting: in the case of `COc1ccc(CSCC(=O)N/N=C/c2ccccc2O)cc1` it was 25.1 µM (active); in that of `O=C(N/N=C/c1cc(Cl)ccc1O)c1ccccc1Br`, 8.91 µM (active); in that of `O=C(CCCN1C(=O)/C(=C/c2ccccc2Cl)SC1=S)NNC(=O)c1ccc(Cl)cc1`, 3.98 µM (active).

Consider `CCCCCc1ccc(OCCCC[n+]2cccc(C)c2)c(CCCCC)c1`, for which the Potency was 4.47 µM (active). Turning to `COc1ccc(C(=O)N/N=C/c2cc(Br)ccc2O)cc1OC`, the Potency is 2.51 µM (active). Same read-out and setting: for `Cc1ccc(C(NC(=O)C2CCN(Cc3ccc(Cl)c(Cl)c3)CC2)c2ccccn2)cc1` (configuration not stated) the value was 28.2 µM (active); for `O=C(c1cnc(N2CCN(c3ccccn3)CC2)c2ccccc12)N1CCN(c2cccc(Cl)c2)CC1`, 6.31 µM (active); for `O=C(Nc1cccc(S(=O)(=O)C(F)F)c1)c1ccc(Cl)c(S(=O)(=O)N2CCOCC2)c1`, 15.8 µM (active). `Cn1c(/C=C/c2ccc(Cl)cc2)c([N+](=O)[O-])c(=O)n(C)c1=O`: the Potency was 31.6 µM (active). On to `Cc1cc(OCC(=O)NC(C)c2ccccc2)ccc1[N+](=O)[O-]` (configuration not stated), for which the activity change, negative = inhibition is -19.4% [at 11.4 µM].

For `Cc1ccc(-c2cn(-c3ccc(OC(F)F)cc3)c3[n+]2CCCCC3)cc1`, the Potency is 12.6 µM (active). With `Cc1nc2cc(NC(=O)CSc3nc4c(C)cccc4cc3C#N)ccc2s1`, the “activity change, negative = inhibition” value was -19.4%. `CCOC(=O)c1ccccc1NC(=O)CSc1nc2ccccc2c(=O)n1CCCN1CCOCC1`: the Potency was 17.8 µM (active).

For `Cc1ccc(/C=N/NC(=O)C2=NNC(c3ccccc3)(c3ccccc3)C2)c(O)c1`, the Potency was 3.16 µM (active). For the compound `COc1ccc(Cl)cc1S(=O)(=O)N1CCN(C(=O)c2n[nH]c(=O)c3ccccc23)CC1`, the activity change, negative = inhibition was -26.4% [at 11.4 µM]. Consider `COc1cc2nc(CN(C)Cc3ccc(SC)cc3)[nH]c(=O)c2cc1OC`, for which the “activity change, negative = inhibition” value is 4.26%.

Turning to `CN(Cc1ccccc1)C1=CC(=[N+]2CCCC2)CC(C)(C)C1`, the Potency was 0.447 µM (active).

As for `O=C(Nc1ccc(Cl)c([N+](=O)[O-])c1)c1ccc(NCCCN2CCOCC2)c([N+](=O)[O-])c1`, the “activity change, negative = inhibition” value is 1.7%.

Take `Cn1nnnc1Sc1ncnc2scc(-c3ccsc3)c12`: the Potency was 11.2 µM (active). `CC1(C)Cc2ccccc2C2=NNC(=O)C2=N1`: the Potency was 25.1 µM (active).

`Cc1cccc(NC2=Nc3ccccc3N3C2=Nc2c(c(C)nn2-c2ccccc2)C3c2ccc(O)c(O)c2)c1` (configuration not stated): the activity change, negative = inhibition is -12.9% [at 11.4 µM].

For the compound `CCOc1cc(C=C(C(=O)OC)C(=O)OC)ccc1OCc1ccc([N+](=O)[O-])cc1`, the Potency was 25.1 µM (active).

Consider `O=C(Nc1ccc(N2CCN(C(=O)c3ccco3)CC2)c(Cl)c1)c1cccs1`, for which the Potency was 20 µM (active).

On to `COc1ccc(O)c(/C=N/NC(=O)c2ccc(CSc3nc(C)cc(C)n3)cc2)c1`, for which the Potency was 2.82 µM (active). Still for that read-out and setting: for `COc1ccccc1/C=C\C(=O)NCC(=O)N/N=C/c1cccc(OC)c1O` the value was 12.6 µM (active).

On to `CS(=O)(=O)N1CCC(Oc2cccc(C(=O)NCCCC3CCCC3)c2)CC1`, for which the Potency was 14.1 µM (active). Take `CCOC(=O)c1c(-c2ccccc2)oc2cc(CN(C)C)c(O)c(CN(C)C)c12`: the Potency was 8.91 µM (active).

Turning to `CCc1ccc(NC(=O)COc2ccc(/C=C(/C#N)c3nc4ccccc4[nH]3)cc2OC)cc1`, the Potency is 3.55 µM (active). For `CCCC/C(C)=N/NC(=O)c1cn(-c2ccccc2)nc1-c1ccccc1`, the activity change, negative = inhibition is -28.6% [at 11.4 µM].

Regarding `CC(C)C[C@H](N)c1cn([C@@H](CCCCN)C(=O)N2CCNCC2)nn1`, the activity change, negative = inhibition was -7.7% [at 11.4 µM]. Consider `CC(=O)NC(c1cccs1)c1cc(Br)c2cccnc2c1O` (configuration not stated), for which the Potency was 4.47 µM (active).
